ClpP mod: qHTS Assay for Activators of ClpP; purified B. subtilis ClpP, FRET peptide cleavage, 20 min; Potency, µM (top dose mostly 57.5 µM), inactives show at the top dose activity change, negative = active; hit rate 1.9% among 340,000; AID 651965, 2013; active means well fitted falling curve with a large enough effect; inconclusive means small, poorly fitted or top-dose-only effect; inactive means no such curve, though single readings can be large or run the other way; further: the source files actives as falling curves though it sought activators and does not explain the sign; nearly all actives have a fitted effect of over 65% in size
Target sequence (P80244 whole entry, looked up): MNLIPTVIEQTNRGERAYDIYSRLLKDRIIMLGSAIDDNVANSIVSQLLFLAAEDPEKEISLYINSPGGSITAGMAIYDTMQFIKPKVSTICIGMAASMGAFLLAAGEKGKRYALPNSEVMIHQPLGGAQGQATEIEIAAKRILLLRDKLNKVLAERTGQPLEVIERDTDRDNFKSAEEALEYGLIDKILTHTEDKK
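ClpP 10 microg/mL final, pH 8 Tris/KCl buffer with BSA, glycerol, Tween-20; compound pinned in; FRET-FV substrate; RT 20 min; Ex320/Em430; ΔFRET vs ADEP 5.8 microM, DMSO, no enzyme.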
Epigenetic derep: Quantitative High-Throughput Screen for Regulators of Epigenetic Control. murine LDR cells, GFP reporter derepression, 30 h. Potency, µM (series often up to 53.9 µM), for inactives: at the highest dose GFP activation, actives largely listed as activators. hit rate 0.2% among 280,000; further: % of control where 0% means no effect; nearly all actives have a fitted effect of over 60% in size
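Murine LDR cells bearing a silenced CMV-driven GFP reporter were exposed to compound for 30 h at 37 C. After PBS washes, GFP-positive cells (20-120 um objects) counted by laser-scanning microplate cytometry.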
Gal4-VP16 FLuc: VP16 counterscreen qHTS for inhibitors of ROR gamma transcriptional activity; Drosophila S2 Gal4-VP16 UAS-luciferase, luminescence, 20 h; Potency, µM (series often up to 53.6 µM), for inactives: top-dose activity, negative = inhibition, hits mostly inhibitors; hit rate 3.5% among 310,000; AID 2546, 2010;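 further: Gal4-VP16 expression switched on by copper sulfate through the metallothionein promoter; on the % scale 0 is the no-effect control and ±100 the full control effect; nearly all actives have a fitted effect of over 50% in size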
RORg inh: qHTS for inhibitors of ROR gamma transcriptional activity; Nuclear receptor ROR-gamma (Mus musculus), P51450; Drosophila S2 Gal4-RORgamma UAS-luciferase reporter, 20 h; Potency, µM (doses to about 53.6 µM), for the others: top-dose activity change, negative = inhibition, hits mostly inhibitors; hit rate 5.4% among 310,000; AID 2551, 2010; further: on the % scale 0 is the no-effect control and ±100 the full control effect; nearly all actives have a fitted effect of over 60% in size
Target sequence (P51450 whole entry, looked up, the tested form may be a part): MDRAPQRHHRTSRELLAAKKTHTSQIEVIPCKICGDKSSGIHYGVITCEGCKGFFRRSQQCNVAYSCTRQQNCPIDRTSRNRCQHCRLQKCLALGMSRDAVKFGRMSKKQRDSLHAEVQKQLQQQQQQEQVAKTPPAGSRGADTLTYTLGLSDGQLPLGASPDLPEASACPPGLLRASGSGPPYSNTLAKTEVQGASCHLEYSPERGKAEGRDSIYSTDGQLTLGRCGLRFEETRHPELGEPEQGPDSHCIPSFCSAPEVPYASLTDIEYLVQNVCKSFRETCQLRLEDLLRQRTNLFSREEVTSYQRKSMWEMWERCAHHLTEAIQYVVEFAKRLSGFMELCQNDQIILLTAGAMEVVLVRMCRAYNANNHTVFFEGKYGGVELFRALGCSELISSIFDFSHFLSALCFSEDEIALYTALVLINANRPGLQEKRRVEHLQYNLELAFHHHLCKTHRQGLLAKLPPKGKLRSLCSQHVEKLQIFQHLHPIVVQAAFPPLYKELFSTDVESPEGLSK
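Stable Schneider cell line, Gal4 DNA-binding domain fused to ROR gamma, UAS-luciferase. Cmpd 1 hr RT → CuSO4 700 uM final → 20 hr RT → luciferase reagent 10 min → luminescence.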
Sfp inh: qHTS Assay for Inhibitors of Bacillus subtilis Sfp phosphopantetheinyl transferase (PPTase); Potency, µM, for the others: largest response in the series, negative = inhibition, usual class: inhibitors; AID 1490, 2009; hit rate 3.5% among 310,000; 4'-phosphopantetheinyl transferase ffp (Bacillus subtilis), Q9F4F7; Biochemical Sfp PPTase activity, qHTS;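 further: the enzyme is Sfp with the accession as filed and its product quenches rhodamine fluorescence; 0% = enzyme reaction without inhibitor and -100% = no enzyme wells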
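Sfp 15 nM + cpd, 15 min RT; start w/ rhodamine-CoA 5 uM, BHQ-2-YbbR 12.5 uM (final); 50 mM Hepes pH 7.6, 10 mM MgCl2, 0.01% NP-40, 0.01% BSA; read 525/598 nm at 0 and 30 min.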
PINK1 modulator: A Quantitative High throughput Screen to Identify Chemical Modulators of PINK1 Expression; PINK1 immunofluorescence, high-content cytometry, 24 h; Potency, µM (doses to about 76.6 µM), inactives show top-dose activation (PINK1 increase), hits mostly activators; hit rate 0.2% among 410,000; AID 624263, 2012; active means well fitted activation curve with a large enough effect; inconclusive means small, poorly fitted or top-dose-only effect; cell line not stated here; further: % of control where 0% means no effect; nearly all actives have a fitted effect of over 65% in size
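PINK1 protein, normally rapidly degraded, was detected by immunofluorescence after 24 hour compound treatment of a stable cell line. Titration data (5 concentrations) came from laser-scanning cytometry, with CCCP-treated wells as controls.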
Starred values were filed as active, the others as inactive; ? = inconclusive; nt = no result given; [ ] = remark or other dose. In the library only some 8.1% were active in any assay of this set; here they are far more common. Unless noted, the call rests on the fitted dose curve; in most records, active means well fitted curve in the direction sought with a large enough effect; inconclusive means small, poorly fitted or top-dose-only effect, or another doubt; inactive means no such curve, though single readings can be large; an effect the other way counts as inactive or inconclusive. Potency means the concentration at half of the fitted maximal effect.

SMILES | ClpP mod | Epigenetic derep | Gal4-VP16 FLuc | RORg inh | Sfp inh | PINK1 modulator
CCOC(=O)c1csc(N/N=C2\CCc3ccccc32)n1 | -0.7% | nt | ? | 10µM* | -14.8% | 4.4%
CSc1cccc(NC(=O)Cn2c3ncccc3c(=O)n2-c2ccc(C)cc2)c1 | 25.1µM* | -2.9% | nt | nt | nt | 0.2%
Cc1cc(Oc2ccccc2)nc(SCC(=O)Nc2ccc(Cl)cc2Cl)n1 | -3.2% | 8.8% | 8.7% | 3.55µM* | -15.9% | -2.5%[38.3 µM]
CCOC(=O)CC(NC(=O)c1cc2cccc(OC)c2oc1=O)c1cccc([N+](=O)[O-])c1 (centres undefined) | 1.4% | -1.0% | -8.0% | 8.7% | 50.1µM* | 0.0%
CNC(=O)/C(C#N)=C/c1c(N2CC(C)OC(C)C2)nc2ccccn2c1=O (centres undefined) | 28.2µM* | -1.8% | 0.7% | -11.2% | ? | 5.2%
Cc1ccccc1NC(=O)CC1SC(=O)N(c2ccccc2)C1=O (centres undefined) | -1.8% | 2.1% | 0.9% | ? | ? | 1.3%
CC(C)c1cc(Nc2cccc(O)c2)cc(C(C)C)c1O | nt | 2.2% | 0.6% | -14.1% | 22.4µM* | nt
COc1cc(C(=O)N/N=C/C2CC=CCC2)cc(OC)c1OC (centres undefined) | 2.7% | -3.2% | ? | -35.8% | -4.2% | ?
CCCCC#CC1C=CC(OC(C)=O)C(COC(C)=O)O1 (centres undefined) | nt | 3.2%[10.1 µM] | ? | ? | ? | nt
COC(=O)c1ccc(NC(=O)Cc2coc3cc(C)ccc23)cc1 | 1.7% | 1.9% | nt | nt | nt | 3.5%
Cc1ccc(NC(=O)CNCc2ccc(Cl)cc2Cl)cc1S(=O)(=O)N(C)C | nt | nt | 3.4% | 14.4% | 79.4µM* | 4.4%
COc1ccc(-c2cnnc(N/N=C/c3ccc(-c4ccc([N+](=O)[O-])cc4)o3)n2)cc1 | 0.7% | -5.2% | -5.9% | -36.2% | ? | 15.1%
Fc1ccccc1-c1n[nH]c(=S)n1CC1CCCO1 (centres undefined) | nt | 1.5% | -11.3% | 11.2µM* | 1.0% | 0.3%
CN(C)S(=O)(=O)Nc1ccc(Br)cc1F | -1.8% | -2.1% | -6.7% | 0.0% | -0.5% | -1.3%
O=C(Cn1c(-c2cccs2)cc2ccccc21)N1CCN(c2ccccc2F)CC1 | 14.1µM* | -1.2% | nt | nt | nt | -2.1%
Cc1cccc(OCCn2c(-c3ccc(Cl)cc3)nc3ccccc3c2=O)c1C | -1.2% | -0.8% | nt | nt | nt | 3.5%
O=C(CCc1ccccc1)N1N=C(c2ccncc2)CC1(O)C(F)(F)F (centres undefined) | nt | -0.1% | 1.2% | -3.0% | 13.3% | -0.2%
S=C1NC2(CCCCC2)Nc2ccccc21 | 16.5% | -1.4% | ? | 7.08µM* | -15.6% | 0.5%
CCCCn1c(NCc2ccccn2)nc2ccccc21 | -1.5% | -4.3% | 12.6µM* | 7.08µM* | 56.2µM* | 5.1%[38.3 µM]
Cc1occc1C(=O)N/N=C/C=C/c1ccccc1 | -2.8% | 4.8% | ? | 7.08µM* | 0.0% | 0.1%
Cc1ccc(Cn2c(=O)c3cccnc3n(CC(=O)Nc3cc(Cl)ccc3C)c2=O)cc1 | -11.5% | 1.4% | nt | nt | nt | -1.1%
CCOc1ccccc1NC(=O)CC1SC(=N)N(c2ccccc2)C1=O (centres undefined) | nt | -0.4% | 7.1% | 19.0% | -5.0% | nt
O=C(Nc1nnc(-c2ccncc2)o1)C1CCCCC1 | -25.1% | 0.0% | ? | 10µM* | -1.8% | -0.9%
Cc1ccc(NS(=O)(=O)c2ccc3nc(-c4ccccc4)[nH]c3c2)cc1Cl | -5.6% | 6.2% | nt | nt | nt | 22.7%
CC(C)c1ccc2oc(-c3cccc(NC(=O)c4ccc5c(c4)OCCO5)c3)nc2c1 | ? | 0.6% | nt | nt | nt | 5.7%
SMILES | ClpP mod | Epigenetic derep | Gal4-VP16 FLuc | RORg inh | Sfp inh | PINK1 modulator
Cc1ccc(-c2noc(CCC(=O)NCCN3CCN(Cc4ccccc4)CC3)n2)cc1 | 28.2µM* | 0.9% | ? | 36.8% | 7.4% | -1.3%
CCOc1ccc(CN2CCN(Cc3ccc4c(c3)c3ccccc3n4CC)CC2)cc1 | 20µM* | -1.6% | nt | nt | nt | 1.6%
Cc1ccc2c(=O)cc(C(=O)Nc3nnc(CC(C)C)s3)oc2c1C | -0.1% | 1.9% | nt | nt | nt | 1.0%
COCCNC(=S)N1CCN(c2nc(-c3ccccc3)cs2)CC1 | -0.1% | nt | 1.9% | 16.8% | 2.5% | -0.4%
CNC(=S)Nc1ccc(Br)cc1 | -3.3% | -2.5% | -2.1% | 35.5µM* | 3.1% | -1.1%
Cc1ccc(C(=O)CC(=O)c2ccc(C)cc2O)cc1 | 0.1% | nt | ? | 8.91µM* | 8.2% | ?
O=C(NCCSc1ccc(Cl)cc1)c1ccco1 | 0.2% | -1.0% | 4.2% | ? | 3.6% | 0.9%
COc1ccc(-c2nc3sc(CCNC(=O)c4ccccc4C)c(C)n3n2)cc1 | 0.2% | 1.0% | nt | nt | nt | 0.5%
COc1cc(/C=N/Nc2nncn2N)ccc1OCc1c(C)no[n+]1[O-] | -0.3% | -2.4% | ? | ? | 70.8µM* | 1.7%
COc1ccc(OCCn2cc(C=O)c3ccccc32)cc1 | 1.0% | nt | -23.2% | ? | -6.5% | -0.3%
COc1ccc(CNC(=O)CCn2nc(C)c3c(C)n(-c4ccccc4)nc3c2=O)cc1OC | -3.0% | 0.5% | nt | nt | nt | -1.5%
COc1ccc2oc(=O)c(C(=O)Nc3ccccc3O)cc2c1 | -1.0% | 8.5% | ? | 8.91µM* | -14.4% | 3.0%
O=C(Nc1nc(-c2ccc(Br)cc2)cs1)c1cccnc1 | nt | -2.2% | 3.4% | -6.9% | -4.5% | 0.7%
Cc1ccc(-c2nnc(SCC(=O)Nc3ccccc3F)o2)cc1 | -4.9% | 0.0% | 1.0% | 6.8% | 4.8% | 8.8%
CCNc1ncc2nc(C)c(=O)n(Cc3cccs3)c2n1 | nt | nt | 3.2% | -36.0% | 20.6% | 1.0%
COc1cccc(CN2C(=O)NC(C)(C3CCN(Cc4cc(F)cc(F)c4)CC3)C2=O)c1OC (centres undefined) | nt | nt | nt | nt | nt | -0.1%
CCOC(=O)c1cc2c(=O)n3cccc(C)c3nc2n(CCCOC)c1=NC(=O)c1cccnc1 | 15.8µM* | 1.1% | -13.1% | -19.4% | 18.5% | 2.2%
Cn1c(=O)n(C)c2cc(N3CCCCC3)c(NC(=O)c3ccc(C(C)(C)C)cc3)cc21 | -1.3% | 7.0% | nt | nt | nt | 0.1%
CCc1cc(C(=O)NNC(=S)NCc2ccccc2)cs1 | 2.5% | -0.1% | -15.6% | 14.1µM* | 9.9% | 7.8%[38.3 µM]
CCOC(=O)COc1c(OC)cc(Cl)cc1C1Nc2ccccc2C(=O)N1c1ccccc1 (centres undefined) | 28.2µM* | 1.0% | 4.6% | 22.0% | 16.6% | 1.9%[38.3 µM]

Screening data deposited in PubChem BioAssay by National Center for Advancing Translational Sciences (NCATS).
